Where “and” joins values, the source holds several entries; their conditions need not be identical. Equal values may be shown once. Inconclusive results are not listed. Calls of active or inactive are those of the source.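 Rule for the calls, unless noted: active = normalized viability below 100% at a tested concentration; inactive = the rest.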
How the values were obtained:
[1] = P. berghei load reduction in hepatocytes – cell-based, HepG2, luciferase luminescence, HepG2 viability, primary screen (AID 624349; in the data active = parasite load remaining mostly below about 12%, no sharp cut-off; inactive = mostly above about 10%;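 note: 100% = mean of DMSO negative control wells on the same plate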); details: P. berghei liver stage in HepG2, luciferase luminescence, concentration not given here; parasite load remaining: stronger effect = lower value; viability: measured here: HepG2 viability without parasites
[2] = tested on: Aerobactin synthetase IucA (Klebsiella pneumoniae); assay: inhibition of K. pneumoniae IucA enzyme – biochemical, Tocris library, absorbance (AID 1345561; call rule not given here;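 note: 100% = enzyme without compound and 0% = no enzyme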); details: purified IucA enzyme assay, absorbance (OD) read-out; stronger effect = lower value;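 tested at 8 µM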
[3] = viability loss in pontine glioma line – cell-based, SU-DIPG-XVII, MIPE5.0, CellTiter-Glo, qHTS, dose response (AID 1347060; cut-off not given, nearly all actives have AC50 up to about 26 µM); details: CellTiter-Glo ATP luminescence
[4] = viability loss in pontine glioma line – cell-based, SU-DIPG-XIII, MIPE4.0, CellTiter-Glo, qHTS, dose response (AID 1347061; cut-off not given, nearly all actives have AC50 up to about 37 µM;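 note: cells exposed to compound for 48 hours before readout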); details: CellTiter-Glo ATP luminescence
[5] = viability loss in pontine glioma line – cell-based, JHH-DIPG-1, MIPE4.0, CellTiter-Glo, qHTS, dose response (AID 1347062; cut-off not given, nearly all actives have AC50 up to about 27 µM); details: JHH-DIPG-1 viability, CellTiter-Glo ATP luminescence
[6] = growth inhibition of DIPG cells – cell-based, MIPE4.0 library, CellTiter-Glo luminescence, qHTS (AID 1347066; cut-off not given, nearly all actives have AC50 up to about 30 µM;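 note: cells exposed to compound for 48 hours before readout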); details: SU-DIPG-VI viability, CellTiter-Glo ATP luminescence
[7] = JHH-DIPG-1 glioma cell viability, MIPE5.0 library, CellTiter-Glo luminescence, qHTS (AID 1347067; cut-off not given, nearly all actives have AC50 up to about 26 µM;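 note: cells exposed to compound for 48 hours before readout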); details: JHH-DIPG-1 glioma viability, CellTiter-Glo ATP luminescence
[8] = viability loss with induced miR-34 in A549 – imaging, A549 dox-inducible miR-34, nuclei and caspase counts, primary screen (AID 1347080;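 active = compounds whose cell count with miR-34 switched on is under 0.7 times the count with it off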); details: A549 miR-34 inducible, Hoechst nuclei count, 48 h
[9] = compounds altering HSF1 focus formation in cells – imaging, Selleck Cancer Library (AID 1347162; in the data active = plate-normalised HSF1 focus index below about 0.46); details: human cells, HSF1 nuclear foci imaging, at 10 µM; SSMD: measured here: HSF1 foci SSMD mean; cell count: measured here: cell number; plate-normalised HSF1 focus index: stronger effect = lower value
[10] = MELAS cybrid and Rieske KO viability enhancers – cell-based, MELAS cybrids, Rieske KO mouse fibroblasts, CellTiter-Glo, primary screen (AID 1508586;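 active = mean z-score across replicates of 1.96 or higher in either the MELAS or the Rieske mutant cell line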;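 note: z relative to plate mean and SD of compound and empty wells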); details: low glucose
[11] = drug combination growth inhibition, ovarian cancer – cell-based, oncology-focused library, rucaparib conditional, profiling panel (AID 1508598); details: patient-derived ovarian cancer cells, CellTiter-Glo viability, 144 h, stronger effect = lower value
[12] = galactose survival enhancers in mitochondrial complex I cybrids – cell-based, galactose medium, ATP luminescence, primary screen (AID 1645843;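 active = z-score of at least 1.8 in each of two replicates, scored against plate mean and spread of sample wells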;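 note: positive z means more ATP and so rescue of galactose-driven cybrid death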); details: complex I mutant cybrid cells, 72 h, stronger effect = higher value
[13] = viability loss in pontine glioma line – cell-based, SU-DIPG-XIII, MIPE5.0, CellTiter-Glo, qHTS, dose response (AID 1347064; cut-off not given, nearly all actives have AC50 up to about 23 µM); details: CellTiter-Glo ATP luminescence
[14] = viability loss in pontine glioma line – cell-based, SU-DIPG-XXV, MIPE5.0, CellTiter-Glo, qHTS, dose response (AID 1347065; cut-off not given, nearly all actives have AC50 up to about 26 µM;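 note: cells exposed to compound for 48 hours before ATP readout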); details: CellTiter-Glo ATP luminescence
[15] = stronger effect = lower value, cell number ratio, induced over uninduced
[16] = measured here: relative caspase fold change +Dox/-Dox
[17] = measured here: total cells with miR-34 induction, stronger effect = lower value
[18] = measured here: total cells without miR-34 induction
[19] = MELAS cybrid survival, CellTiter-Glo 48 h, stronger effect = higher value
[20] = Rieske KO mouse fibroblast survival, CellTiter-Glo 72 h
[21] = at 0.000305 µM, OCI-C5x cells, with rucaparib 10 µM, 100% = cells with rucaparib alone
[22] = at 0.000305 µM, OCI-C5x cells, without rucaparib
[23] = at 0.000305 µM, OCI-P5x cells, with rucaparib 20 µM, 100% = cells with rucaparib alone
[24] = at 0.000305 µM, OCI-P5x cells, without rucaparib
[25] = at 0.00122 µM, OCI-C5x cells, with rucaparib 10 µM, 100% = cells with rucaparib alone
[26] = at 0.00122 µM, OCI-C5x cells, without rucaparib
[27] = at 0.00122 µM, OCI-P5x cells, with rucaparib 20 µM, 100% = cells with rucaparib alone
[28] = at 0.00122 µM, OCI-P5x cells, without rucaparib
[29] = at 0.00488 µM, OCI-C5x cells, with rucaparib 10 µM, 100% = cells with rucaparib alone
[30] = at 0.00488 µM, OCI-C5x cells, without rucaparib
[31] = at 0.00488 µM, OCI-P5x cells, with rucaparib 20 µM, 100% = cells with rucaparib alone
[32] = at 0.00488 µM, OCI-P5x cells, without rucaparib
[33] = at 0.0195 µM, OCI-C5x cells, with rucaparib 10 µM, 100% = cells with rucaparib alone
[34] = at 0.0195 µM, OCI-C5x cells, without rucaparib
[35] = at 0.0195 µM, OCI-P5x cells, with rucaparib 20 µM, 100% = cells with rucaparib alone
[36] = at 0.0195 µM, OCI-P5x cells, without rucaparib
[37] = at 0.0781 µM, OCI-C5x cells, with rucaparib 10 µM, 100% = cells with rucaparib alone
[38] = at 0.0781 µM, OCI-C5x cells, without rucaparib
[39] = at 0.0781 µM, OCI-P5x cells, with rucaparib 20 µM, 100% = cells with rucaparib alone
[40] = at 0.0781 µM, OCI-P5x cells, without rucaparib
[41] = at 0.313 µM, OCI-C5x cells, with rucaparib 10 µM, 100% = cells with rucaparib alone
[42] = at 0.313 µM, OCI-C5x cells, without rucaparib
[43] = at 0.313 µM, OCI-P5x cells, with rucaparib 20 µM, 100% = cells with rucaparib alone
[44] = at 0.313 µM, OCI-P5x cells, without rucaparib
[45] = at 1.25 µM, OCI-C5x cells, with rucaparib 10 µM, 100% = cells with rucaparib alone
[46] = at 1.25 µM, OCI-C5x cells, without rucaparib
[47] = at 1.25 µM, OCI-P5x cells, with rucaparib 20 µM, 100% = cells with rucaparib alone
[48] = at 1.25 µM, OCI-P5x cells, without rucaparib
[49] = at 5 µM, OCI-C5x cells, with rucaparib 10 µM, 100% = cells with rucaparib alone
[50] = at 5 µM, OCI-C5x cells, without rucaparib
[51] = at 5 µM, OCI-P5x cells, with rucaparib 20 µM, 100% = cells with rucaparib alone
[52] = at 5 µM, OCI-P5x cells, without rucaparib

O=c1cc(-c2cccc3c2Sc2ccccc2S3)oc(N2CCOCC2)c1
parasite load remaining [1]: 39.8% (inactive)
viability [1]: 161%
remaining activity [2]: 94.8% (inactive)
outcome [3]: inactive
outcome [4]: inactive
outcome [5]: inactive
outcome [6]: inactive
outcome [7]: inactive
fold change [8, 15]: 0.936 (inactive) and 1.01 (inactive)
fold change [8, 16]: 1.11 and 2.27
cell count [8, 17]: 5990 and 5760
cell count [8, 18]: 6400 and 5730
SSMD [9]: 2.97
cell count [9]: 6680
plate-normalised HSF1 focus index [9]: 1.15 (inactive)
z-score [10, 19]: -0.376 (inactive)
z-score [10, 20]: 1.02
viability [11, 21]: 113% (inactive)
viability [11, 22]: 119% (inactive)
viability [11, 23]: 105% (inactive)
viability [11, 24]: 109% (inactive)
viability [11, 25]: 122% (inactive)
viability [11, 26]: 121% (inactive)
viability [11, 27]: 104% (inactive)
viability [11, 28]: 106% (inactive)
viability [11, 29]: 118% (inactive)
viability [11, 30]: 119% (inactive)
viability [11, 31]: 100% (inactive)
viability [11, 32]: 103% (inactive)
viability [11, 33]: 117% (inactive)
viability [11, 34]: 132% (inactive)
viability [11, 35]: 98% (active)
viability [11, 36]: 64.5% (active)
viability [11, 37]: 116% (inactive)
viability [11, 38]: 119% (inactive)
viability [11, 39]: 106% (inactive)
viability [11, 40]: 103% (inactive)
viability [11, 41]: 108% (inactive)
viability [11, 42]: 126% (inactive)
viability [11, 43]: 91.8% (active)
viability [11, 44]: 105% (inactive)
viability [11, 45]: 111% (inactive)
viability [11, 46]: 127% (inactive)
viability [11, 47]: 108% (inactive)
viability [11, 48]: 107% (inactive)
viability [11, 49]: 88.8% (active)
viability [11, 50]: 131% (inactive)
viability [11, 51]: 66.3% (active)
viability [11, 52]: 27.9% (active)
z-score [12]: -0.18 (inactive)

O=C(O)c1ccc(-c2c[nH]c3ncc(-c4ccccc4)cc23)cc1C1CCCC1
remaining activity [2]: 108% (inactive)
outcome [3]: inactive
outcome [5]: inactive
outcome [13]: inactive
outcome [14]: inactive
outcome [7]: inactive
fold change [8, 15]: 0.863 (inactive) and 0.894 (inactive)
fold change [8, 16]: 0.684 and 1.96
cell count [8, 17]: 2990 and 4050
cell count [8, 18]: 3460 and 4530
SSMD [9]: 1.9
cell count [9]: 6900
plate-normalised HSF1 focus index [9]: 1.11 (inactive)
z-score [10, 19]: -0.208 (inactive)
z-score [10, 20]: -2.05
viability [11, 21]: 113% (inactive)
viability [11, 22]: 105% (inactive)
viability [11, 23]: 85.9% (active)
viability [11, 24]: 89.5% (active)
viability [11, 25]: 106% (inactive)
viability [11, 26]: 118% (inactive)
viability [11, 27]: 90% (active)
viability [11, 28]: 99.6% (active)
viability [11, 29]: 112% (inactive)
viability [11, 30]: 120% (inactive)
viability [11, 31]: 101% (inactive)
viability [11, 32]: 100% (inactive)
viability [11, 33]: 118% (inactive)
viability [11, 34]: 115% (inactive)
viability [11, 35]: 97.8% (active)
viability [11, 36]: 103% (inactive)
viability [11, 37]: 95.5% (active)
viability [11, 38]: 112% (inactive)
viability [11, 39]: 95.2% (active)
viability [11, 40]: 103% (inactive)
viability [11, 41]: 91.3% (active)
viability [11, 42]: 116% (inactive)
viability [11, 43]: 102% (inactive)
viability [11, 44]: 102% (inactive)
viability [11, 45]: 88.1% (active)
viability [11, 46]: 105% (inactive)
viability [11, 47]: 93.8% (active)
viability [11, 48]: 93.3% (active)
viability [11, 49]: 65.2% (active)
viability [11, 50]: 60.5% (active)
viability [11, 51]: 92.6% (active)
viability [11, 52]: 75.8% (active)
z-score [12]: 0.065 (inactive)

Reference: PubChem BioAssay
